In the library only some 6.9% were active in any assay of this set; here they are far more common.
IL-1B inflam inh = inhibitors of inflammasome signaling (IL-1 beta secretion) | THP-1 LPS/ATP IL-1B secretion, AlphaLISA, 16 h; active compounds read low | activity change, % at 57.5 µM | 360,000 tested, 4.7% active | AID 743279; in the data active = activity change below about -50%; inconclusive = mostly about -30% to -49%; note: % is set by controls: 0 for no effect and ±100 for the full control effect
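THP-1 cells pretreated 1 hr with compounds (up to 57.5 uM final), then stimulated with LPS (250 ng/mL final) plus ATP (1.25 mM final); secreted IL-1B measured by AlphaLISA after 16 hr, decreased signal indicating inhibition.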
Vif-APOBEC3G blk = blocks the Vif interaction with human APOBEC3G. HeLa A3G-eYFP + Vif (tagged APOBEC3G with the HIV-1 protein that degrades it), YFP fluorescence, overnight. AID 602310. 410,000 tested, 0.076% active. Potency, µM (doses to about 46.1 µM), without a hit: at the highest dose activity, negative = active, usual class: inhibitors. Q9HC16; note: potency is the fitted concentration of half-maximal effect; % is set by controls: 0 for no effect and ±100 for the full control effect; nearly all actives have a fitted effect of over 60% in size
Target sequence (Q9HC16 whole entry, looked up): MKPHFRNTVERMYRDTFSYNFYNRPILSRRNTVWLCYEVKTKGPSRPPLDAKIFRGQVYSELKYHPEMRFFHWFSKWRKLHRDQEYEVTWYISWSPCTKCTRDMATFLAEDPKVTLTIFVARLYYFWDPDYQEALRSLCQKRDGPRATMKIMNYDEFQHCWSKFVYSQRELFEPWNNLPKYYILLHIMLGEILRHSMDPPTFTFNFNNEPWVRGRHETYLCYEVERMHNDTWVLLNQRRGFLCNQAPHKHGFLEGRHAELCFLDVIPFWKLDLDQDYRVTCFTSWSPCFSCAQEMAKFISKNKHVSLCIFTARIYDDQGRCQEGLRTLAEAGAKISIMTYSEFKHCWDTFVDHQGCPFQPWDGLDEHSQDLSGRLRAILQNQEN
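HeLa cells stably expressing Vif and C-terminally eYFP-tagged A3G, seeded overnight at 37 deg C, then exposed to compound by pintool overnight at 37 deg C. Rise in yellow fluorescence (Ex 488/Em 500-530, Acumen) marks blocked Vif-driven A3G degradation.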
MCF10A rereplic = induces DNA re-replication in MCF 10a normal breast cells | AID 624296 | 350,000 tested, 2.9% active | Potency, µM (doses to about 46.1 µM), inactives show at the top dose activity, positive = re-replication, actives largely listed as activators | MCF 10A DNA re-replication, Hoechst nuclear intensity, 48 h; note: potency is the fitted concentration of half-maximal effect; % of control where 0% means no effect; nearly all actives have a fitted effect of over 50% in size
Giardia killer = Giardia lamblia killing; 340,000 tested, 0.15% active; activity change, % at 7.66 µM, hits read low; AID 540267; Giardia lamblia trophozoite viability; in the data active = activity change below about -80%; inconclusive = between about -30% and that limit;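 note: parasites exposed to compound for two days anaerobically before the ATP read; % is set by controls: 0 for no effect and ±100 for the full control effect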
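ATP-content bioluminescence gauges trophozoite survival. Cells (100/well) receive compound and incubate anaerobically for 48 hrs at 37 deg C; detection reagent follows for 15-30 min at room temperature.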
Vif-A3F inh = Vif-A3F binding inhibition; Potency, µM (titrated, usually from 46.1 µM), without a hit: top-dose activity, negative = active; AID 602313; HeLa A3F-eYFP + Vif (tagged APOBEC3F with the HIV-1 protein that degrades it), YFP fluorescence increase; 390,000 tested, 0.2% active; note: potency is the fitted concentration of half-maximal effect; % of control where 0% means no effect; nearly all actives have a fitted effect of over 65% in size
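HeLa cells stably expressing A3F-eYFP plus Vif, plated and incubated overnight at 37 deg C, then exposed to compounds overnight at 37 deg C. Blocked degradation read as raised yellow fluorescence (Ex 488/Em 500-530).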
SW480 rerep = inducers of DNA re-replication in SW480 colon cancer cells. SW480 DNA re-replication, Hoechst DNA content imaging, 48 h. Potency, µM (doses to about 46.1 µM), without a hit: at the top dose re-replication activation, actives largely listed as activators. 340,000 tested, 1.8% active; note: potency is the fitted concentration of half-maximal effect; % of control where 0% means no effect; nearly all actives have a fitted effect of over 55% in size
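250 cells/well; 23 nL cpd via pin tool; 48 hr, 37 C, 5% CO2; Hoechst 40 min; imager read of total nuclear intensity, ex 405/em 500-530 nm.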
Active calls of the source: *; i = inactive; ? = inconclusive; . = no result given; [ ] = remark or other dose. Unless noted, calls come from the whole dose curve; as a rule, active = well fitted curve in the direction sought with a large enough effect; inconclusive = small, poorly fitted or top-dose-only effect, or another doubt; inactive = no such curve, though single readings can be large; an effect the other way counts as inactive or inconclusive.

SMILES | IL-1B inflam inh | Vif-APOBEC3G blk | MCF10A rereplic | Giardia killer | Vif-A3F inh | SW480 rerep
C=CCCN(Cc1ccc(OC)cc1)S(=O)(=O)c1ccccc1Br | . | 1.7% | . | -9.5 | . | .
Cc1ccc(O)c(CNc2cnc3ccccc3c2)c1 | -88.1* | -9.3% | ? | -16.5 | -6.5% | ?
CCOC(=O)c1cc(-c2ccccc2)sc1NC(=O)C(C)N1C(=O)c2ccccc2C1=O (configuration not stated) | -52.7* | -0.3% | 0.6% | -6.9 | 1.3% | 20.7%
COc1cccc(CNC(=O)CSc2ccc(-c3sc(-c4ccccc4)nc3C)nn2)c1 | . | 2.5% | . | . | 1.2% | .
O=C(c1cc(COc2ccc(F)cc2Cl)on1)N1CCCC(c2ccccc2)C1 (configuration not stated) | -63.8* | -1.8% | ? | 17.4 | -7.3% | 6.0%
CCN(CC1CCCN(CCc2cccc(F)c2)C1)C(=O)c1cc(C)oc1C (configuration not stated) | ? | -7.5% | 16.2% | 7.9 | -15.2% | 2.3%
Cc1cccc(NS(=O)(=O)c2c(C)nc3sccn3c2=O)c1C | . | 0.8% | . | . | -6.0% | .
CC(C)(c1ccccc1)c1ccc(OCC(O)CNC2CCN(Cc3ccccc3)CC2)cc1 (configuration not stated) | -102.1* | 1.7% | ? | -6.2 | 10.9% | 10.8%
COc1ccc(OC)c(NC(=O)c2cn3c4c(ccc(Cl)c4c2=O)OC(C)C3)c1 (configuration not stated) | . | 4.1% | . | . | -12.6% | .
CC(NC(=O)CN(C)CC(=O)Nc1ccccc1Br)c1ccccc1 (configuration not stated) | -20.0 | 2.9% | 17.1% | 3.1 | 0.8% | -0.7%
CCc1cccc(NC(=O)COc2cc(=O)n(CC)c3ccccc23)c1 | . | -0.2% | . | . | -1.4% | .
CS/C(N)=N/N=C/c1cc(C)ccc1O | -26.3 | -1.5% | 0.8% | ? | -22.5% | 14.6µM*
O=C(COC(=O)Cc1ccc(F)cc1)NCc1ccco1 | 10.6 | -1.9% | 2.7% | 37.4 | -2.0% | 11.6µM*
COc1ccc(C2c3ccc4ccccc4c3Oc3ncn(CCCO)c(=N)c32)cc1OC (configuration not stated) | -55.5* | -22.2% | 18.4µM* | -16.8 | -9.2% | 18.4µM*
Oc1cccc(C2c3[nH]c4ccccc4c3CCN2Cc2ccc3c(c2)CCO3)c1 (configuration not stated) | -93.1* | -19.7% | 16.4µM* | -13.3 | 6.5% | ?
Cc1nn2c(C)c(C(=O)N3CCN(c4ccccc4)CC3)cnc2c1-c1ccccc1 | . | -5.7% | . | . | -5.3% | .
CC(CNC(=O)Cn1ccc2cc(S(=O)(=O)N3CCCCC3)ccc21)c1ccccc1 (configuration not stated) | . | -0.2% | . | . | 0.2% | .
COc1ccc2[nH]c(=O)c(CN(CCCN(C)C)C(=O)Nc3ccccc3)cc2c1 | -17.1 | 0.5% | ? | -0.9 | -7.0% | 2.0%
CCN1C(=O)/C(=C\c2cccs2)C(C(=O)OC)=C1C | -27.9 | -7.6% | 3.1% | -14.5 | -4.7% | -9.0%
CCn1c(=N)n(CC(O)COc2ccc(C)cc2)c2ccccc21 (configuration not stated) | . | 1.1% | -37.6% | 4.1 | 0.8% | ?
CC(=O)N1c2ccc(S(=O)(=O)NCCC(=O)NC3CCCC(C)C3C)cc2CC1C (configuration not stated) | -52.4* | 3.2% | -3.0% | 3.7 | 0.1% | -28.6%
COc1ccc(S(=O)(=O)NCc2ccc(C(=O)NCCCN3CCCC(C)C3)cc2)cc1 (configuration not stated) | -51.8* | 4.1% | ? | -15.8 | 2.5% | -20.5%
COc1ccc(-c2cc(C(=O)N3CCN(c4ncccn4)CC3)c3ccccc3n2)cc1OC | ? | -14.3% | 29.4% | -15.5 | 4.8% | 8.2µM*
CC(C)c1ccccc1NC(=O)C(Cc1c[nH]c2ccccc12)NC(=O)OC(C)(C)C (configuration not stated) | . | -1.6% | . | . | -13.2% | .
Fc1ccc(N2CCN(C(c3cccs3)c3nnnn3C3CCCC3)CC2)cc1 (configuration not stated) | -68.3* | -0.2% | ? | 4.0 | -0.7% | ?
SMILES | IL-1B inflam inh | Vif-APOBEC3G blk | MCF10A rereplic | Giardia killer | Vif-A3F inh | SW480 rerep
CN(C)/C=N/c1nc2c(ncn2C2CC(O)C(CO)O2)c(=O)[nH]1 (configuration not stated) | . | -1.2% | . | 6.7 | . | .
Cc1ccccc1C(=O)Nc1ccc2oc(-c3ccc(Cl)c(Cl)c3)nc2c1 | . | -3.9% | . | . | -5.8% | .
O=S(=O)(c1ccc(Cl)cc1)c1nc(-c2cccs2)oc1N1CCCCC1 | . | -2.4% | . | . | -3.9% | .
COc1ccc(CCNC(=O)Cn2c(=O)cc(C(F)(F)F)c3c(C)nn(C)c32)cc1OC | . | 0.5% | . | . | -0.2% | .
O=C(NC1CCCCCCC1)c1c(O)c2ccccc2[nH]c1=O | -14.3 | 2.2% | ? | 10.8 | -1.6% | -8.1%
c1nc(NCc2ccc3c(c2)OCO3)c2cc(-c3ccc4c(c3)OCCO4)ccc2n1 | . | 0.7% | 9.2µM* | 7.1 | 5.3% | 0.8%[9.22 µM]
CCc1cccc(C)c1NC(=O)CCCn1c(C)c2cnn(-c3ccccc3)c(=O)c2c1C | . | -2.2% | . | . | -3.6% | .
COc1ccccc1/C=C/C=C(\C#N)C(=O)NC(C)c1ccccc1 (configuration not stated) | -94.2* | -17.8% | ? | 8.5 | ? | ?
COc1ccc(O)c(/C=N/NC(=O)c2ccc(OCc3cccc(Br)c3)cc2)c1 | 91.6 | -9.7% | ? | 9.2 | 1.0% | 4.11µM*
COc1ccc(-n2c(SCCC#N)nnc2-c2cc(Cl)ccc2OC)cc1Cl | 30.1 | ? | 16.4µM* | -5.5 | -0.9% | ?
O=C1N(c2ccccc2C(F)(F)F)O[C@]1(c1ccccc1)C1CCCCC1 | 2.6 | -20.4% | 18.4µM* | 4.5 | 0.2% | 13µM*
CC1CC(C)CN(CCCNC(=O)c2ccc(CNS(=O)(=O)c3ccc(F)cc3)cc2)C1 (configuration not stated) | -8.6 | 5.4% | -3.6% | 4.3 | 3.8% | 3.3%
CC(=O)N1CCC(N(Cc2ccco2)C(=O)Nc2ccc(Br)cc2F)CC1 | . | -0.8% | . | . | 1.4% | .
CC1=C(C(=O)N2CCOCC2)CC(CC(=O)NCC2CCCCC2)C(=O)N1Cc1ccc(C(C)(C)C)cc1 (configuration not stated) | -53.3* | -7.0% | . | . | . | .
COc1ccc(CCNC(=O)c2ccc3nc(Cc4ccccc4)oc3c2)cc1OC | . | -9.5% | . | . | -1.7% | .
Cc1cccc(NC(=O)CN2C(=O)CCn3nc(-c4cccn4C)cc32)c1C | . | -3.5% | . | . | 3.1% | .
CC(=O)Oc1ccc(C(=O)Nc2ccc(C3(C#N)CCCC3)cc2)cc1 | -59.4* | 4.4% | 14.2% | -24.5 | 0.2% | -5.5%
COc1ccc(C)cc1NC(=O)c1cnc2scc(C)n2c1=O | 28.3 | 4.2% | 23.1µM* | 4.3 | -11.4% | ?
CC(C)(C)c1nc(SCC(=O)c2ccccc2)c2ccccc2n1 | -55.2* | -0.5% | ? | -0.6 | -24.0% | -0.6%
CCOc1ccc(NC(=O)CCc2nc3cccnc3n2Cc2ccc(OC)cc2)cc1 | . | -5.7% | . | . | 0.3% | .

Screens: PubChem, National Center for Advancing Translational Sciences (NCATS)
